Laboratory results: PubChem BioAssay AID1903 (Southern Research Specialized Biocontainment Screening …, 2009)
Values joined by “and” are separate entries in the source; they are usually repeats but may differ in a detail not shown here. Equal entries are not always repeated. Out of some 310,000 compounds screened, about 1,200 (0.39%) were called active. The rule behind the calls is not given here. Not all results are given here. Measured potencies and affinities stand elsewhere.

target: Large T antigen (Simian virus 40) (UniProt P03070); test: TAg ATPase/helicase activity blockers – biochemical (AID 1903); settings: SV40 large T antigen ATPase/helicase inhibition assay; at 20 µM; stronger effect = higher value
Sequence (P03070 whole entry, looked up): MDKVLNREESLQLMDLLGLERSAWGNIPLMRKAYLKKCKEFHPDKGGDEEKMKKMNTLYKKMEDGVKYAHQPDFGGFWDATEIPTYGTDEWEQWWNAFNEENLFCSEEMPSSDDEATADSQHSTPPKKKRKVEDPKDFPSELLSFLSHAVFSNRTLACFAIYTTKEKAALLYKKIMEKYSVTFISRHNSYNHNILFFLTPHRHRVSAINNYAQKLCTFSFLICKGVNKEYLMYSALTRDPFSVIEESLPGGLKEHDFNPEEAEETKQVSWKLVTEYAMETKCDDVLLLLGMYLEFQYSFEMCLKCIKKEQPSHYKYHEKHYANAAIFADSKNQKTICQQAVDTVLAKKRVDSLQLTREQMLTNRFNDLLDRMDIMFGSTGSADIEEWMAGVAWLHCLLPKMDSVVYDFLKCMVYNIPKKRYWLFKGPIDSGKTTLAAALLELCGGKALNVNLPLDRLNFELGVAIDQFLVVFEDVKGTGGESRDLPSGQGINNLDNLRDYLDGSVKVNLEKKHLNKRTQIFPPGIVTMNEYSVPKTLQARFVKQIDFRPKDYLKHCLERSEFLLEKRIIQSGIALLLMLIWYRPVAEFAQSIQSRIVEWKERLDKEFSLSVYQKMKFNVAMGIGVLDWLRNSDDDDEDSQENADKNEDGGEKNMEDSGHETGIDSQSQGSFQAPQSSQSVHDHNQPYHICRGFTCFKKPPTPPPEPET

inhibition, inactive:
CCN(c1ccccc1)S(=O)(=O)c1cc(CN2C(=O)c3cccnc3C2=O)ccc1OC 13.8%
Cc1ccc(CNC(=O)/C=C/c2ccc(S(=O)(=O)N3CCOCC3)cc2)cc1 3.26%
NS(=O)(=O)c1cc(C(=O)OCC(=O)c2ccccc2)c(Cl)cc1Cl 2.42%
NCCCC[C@H](NC(=O)C1CCNCC1)c1nnc([C@@H](N)Cc2ccc(O)cc2)o1 2.89%
COc1cc(/C=C2/SC(=Nc3ccc(O)cc3)NC2=O)ccc1O 37.7%
COc1cc(/C=C2\C(=O)N(C)C(=S)N2C)ccc1O 17.2%
COc1cc(/C=C2\NC(=S)N(C)C2=O)ccc1OCc1ccccc1F 15.8%
COc1ccc(C=C2C(=O)c3ccccc3C2=O)cc1O 36.2%
COc1ccc(N=C2NC(=O)/C(=C/c3ccc(O)c(OC)c3)S2)cc1 28.3%
COC(=O)C1=C(C)N(CCc2ccccc2)C(=O)/C1=C\c1ccco1 10.5%
COc1cc(C=C2C(=O)c3ccccc3C2=O)cc(OC)c1OC 6.63%
O=C1N/C(=C/c2ccco2)C(=O)N1Cc1ccccc1F 11.4%
Cc1ccc(NC(=O)C2CCCN(c3nccc(C)n3)C2)c(C)c1 (stereo not given) 4.92%
Cc1sc2nc(CSCC(=O)Nc3c(F)cccc3F)[nH]c(=O)c2c1C 6.91%
COc1ccc(C(=O)Nn2c(C)nc3ccccc3c2=O)cc1OC -1.86%
Cc1ccc(NC(=O)CSc2ccc3nnc(CCNC(=O)c4ccccc4)n3n2)c(C)c1 9.38%
O=C(c1ccccc1F)N1CCN(C2CCC(c3ccccc3)CC2)CC1 (stereo not given) 18.6%
CC(C)(C)C(=O)NC(=O)Nc1ccccc1C(F)(F)F 2.7%
COC(=O)c1ccc(NC(=O)C2CCCN(S(C)(=O)=O)C2)cc1 (stereo not given) 3.57%
C=CCCN(C1CCCC1)S(=O)(=O)c1ccccc1Br 10.4%
O=C(Nc1nc2ccc(Cl)cc2s1)[C@@H]1CCCN1C(=O)c1cccs1 -3.98%
COC(=O)C1=C(C)N(Cc2ccc(C)cc2)C(=O)/C1=C\c1ccc(O)c(OC)c1 11.5%
CCOc1cc(/C=C2\C(=O)N(CCc3ccc(OC)c(OC)c3)C(C)=C2C(=O)OC)ccc1O 22.8%
CCOC(=O)C1=C(C)N(c2ccc(OC)cc2)C(=O)/C1=C\c1ccc(O)c(OCC)c1 28.2%
CCOC(=O)C1=C(C)N(c2ccc(C)cc2)C(=O)/C1=C\c1ccc(O)c(OC)c1 33.5%
Cc1c(N2C(=O)/C(=C\c3cccc4ccccc34)SC2=S)c(=O)n(-c2ccccc2)n1C 9.9%
Cc1c(N2C(=O)/C(=C/c3ccccc3)SC2=S)c(=O)n(-c2ccccc2)n1C 14.5%
Cc1[nH]c(=O)[nH]c(=S)c1C(=O)Nc1ccc(Cl)c(Cl)c1 -9.05%
CC1(C(=O)O)CCC(C(=O)Nc2ccc(F)cc2)C1(C)C (stereo not given) 17.4%
O=C1c2ccccc2S(=O)(=O)N1CCOc1ccc(F)cc1 6.69%
CCOc1ccc(CCNC(=O)COC(=O)C2=NNC(=O)CC2)cc1OCC 12.5%
COc1ccc2c(c1)C1CC(C)(NC(=O)C1S(=O)(=O)c1ccc(F)cc1)O2 (stereo not given) 22.9%
CCOC(=O)c1ccccc1NC(=O)c1cccc2c1C(=O)N(C1CCN(C(=O)OCC)CC1)C2 5.81% and 1.24%
COc1ccc(CN(CCN(C)C)c2ccccn2)cc1 11.2% and 4.35%
CC[N+](C)(C)CCN(Cc1ccc(Cl)cc1)c1ccccn1 19.1%
O=c1[nH]cc(N(CCO)CCO)c(=O)[nH]1 15.6%
O=C(/C=C/c1ccccc1)OCC(=O)N1CCN(c2ccccc2)CC1 8.9%
Cc1onc(C(=O)NCc2cccs2)c1[N+](=O)[O-] -0.94%
NC1=NC(=O)CC(C(=O)NCCc2ccccc2)S1 (stereo not given) 13.9%
C/C(Nc1ccc(Cl)cc1)=C(/C#N)C(N)=O -6.59%
N#CC(C(=O)Nc1ccc(Cl)cc1)=C1Nc2ccccc2N1 -0.845%
CCc1cc(C(=O)c2ccccc2OC)c(N)s1 12.7%
COC(=O)/C=C/c1ccc2c(c1)OCO2 -5.42%
CCCCOC(=O)/C=C/c1ccc(OC(=O)OC)c(OC(=O)OC)c1 15.3%
CCOc1ccc(NC(=S)N(Cc2ccc(Cl)cc2)Cc2ccco2)cc1 2.54%
O=C(CS(=O)(=O)Cc1ccccc1)N1CCc2ccccc2C1 9.06%
O=C1N=C(N2CCN(c3ccccc3)CC2)S/C1=C\c1ccco1 31.4%
O=C1N=C(N2CCCC2C(=O)O)S/C1=C\c1ccco1 (stereo not given) 3.04%
NN1C(=O)/C(=C\c2ccco2)SC1=S 45.2%
CCCSC1=N/C(=C\C=C\c2ccco2)C(=O)S1 73%
Cc1ccc(N=C2NC(=O)/C(=C/C=C/c3ccco3)S2)cc1 21.2%
O=C1N=C(N2CCN(c3ccccc3)CC2)S/C1=C/c1ccco1 12.4%
O=C1/C(=C\c2ccc(O)cc2)SC(=S)N1Cc1ccccc1 7.6%
O=C(CN1C(=O)S/C(=C\c2ccc(O)cc2)C1=O)c1ccccc1 16.6%
COc1ccccc1-c1noc(CCCC(=O)NC2CCCCC2)n1 29.8%
Cc1cc(C=O)c(C)n1-c1ccc(N2CCOCC2)c([N+](=O)[O-])c1 5.88%
O=C(COC(=O)c1nc(Cl)ccc1Cl)NCCc1ccccc1 -0.66%
CCc1ccc(/C=C2/Sc3ccccc3N(CC(=O)NCC3CCCO3)C2=O)cc1 (stereo not given) 3.57%
Cc1ccc(NC(=O)N2CCC(C(=O)c3ccc(F)cc3)CC2)cc1 3.7%
CCOC(=O)Cn1c(=NC(=O)CN2C(=O)CCC2=O)sc2cc(S(N)(=O)=O)ccc21 11.6%
